According to PubChem BioAssay (NCATS):
Several values for one entry are separate records, joined by “and”; a condition that tells them apart may be missing. Equal values may be shown once. Results filed as inconclusive are left out. Activity calls are given as the source filed them. Unless noted, calls follow the shape of the dose curve; as a rule, active = well fitted curve in the direction sought with a large enough effect; inconclusive = small, poorly fitted or top-dose-only effect, or another doubt; inactive = no such curve, though single readings can be large; an effect the other way counts as inactive or inconclusive.

Columns and labels:
[1] = qHTS of Trypanosoma Brucei Inhibitors: LOPAC Validation (AID 624147); also: 0% is about no effect
In short: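 Assay buffer: 50 mM TEA pH 7.2, 100 mM KCl, 10 mM MgCl2, 0.05% BSA, 0.01% Tween-20. Pyruvate kinase from T. brucei plus substrate met compound, then ADP (130 uM final). Luminescence was read post 45 min RT.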

[2] = qHTS of Nrf2 Activators: LOPAC Validation (AID 624149); also: 0% is about no effect
In short: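 Following overnight seeding in 5% FBS OPTI-MEM, AREc32_Fluc cells receive compounds for a 24 hr incubation at 37 deg C with 5% CO2. Steady-Glo is added, and after 30 min at RT luminescence is recorded.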

[3] = HTS Assay for Allosteric Antagonists of the Human D2 Dopamine Receptor: Hit Validation in HTRF (AID 624455); also: potency is read from the fitted curve at half-maximal effect;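 also: stable D1 dopamine receptor cell line scored for blocking the D1 response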
In short: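 Validation of hits used D1 receptor stably expressed in cells with HTRF detection of response inhibition; origin screen measured calcium flux following EC80 dopamine in a force-coupled, inducible Hek293 Trex D2 cell line.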

[4] = target: Voltage-gated inwardly rectifying potassium channel KCNH2 (Homo sapiens) (UniProt Q12809); test: qHTS Assay for Small Molecule Inhibitors of the Human hERG Channel Activity (AID 588834);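 also: lower thallium flux fluorescence means stronger hERG block; nearly all actives have a fitted effect of over 50% in size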; also: potency is read from the fitted curve at half-maximal effect
In short: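 Thallium serves as surrogate for K+ influx through BacMam-delivered hERG in U2OS cells. Compounds are added for about 10 minutes after dye loading; stimulation buffer then starts flux, monitored kinetically on FDSS.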

[5] = target: Luciferin 4-monooxygenase (Photinus pyralis) (UniProt P08659); test: Biochemical firefly luciferase enzyme assay for NPC (AID 624030);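 also: purified P. pyralis luciferase at 10 nM with luciferin and ATP substrate; 0% = DMSO and -100% = full luciferase inhibition by PTC124 control; nearly all actives have a fitted effect of over 70% in size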
In short: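 Direct inhibition of firefly luciferase enzyme (10 nM final, 50 mM Tris Acetate) assessed by luminescence within 5 minutes. Percent activity scaled between DMSO and PTC124 positive control, with concentration-effect curves classified by fit quality and response.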

[6] = S16 Schwann cell viability assay (CellTiter-Glo assay) (AID 624031); also: nearly all actives have a fitted effect of over 70% in size; also: potency is read from the fitted curve at half-maximal effect
In short: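 Concentration-effect curves come from CellTiter-Glo luminescence of S16 rat Schwann cells after 24 h compound exposure. Each reading was normalized to DMSO wells (0%) and wells without cells, and curves were ranked by r2 and response magnitude.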

[7] = S16 Schwann cell PMP22 intronic element firefly luciferase assay (AID 624032); also: nearly all actives have a fitted effect of over 30% in size; also: potency is read from the fitted curve at half-maximal effect
In short: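 Luciferase reporter of PMP22 intronic-element expression in stably transfected S16 rat Schwann cells, read by ONE-Glo luminescence after 24 h compound exposure at 37 C. Activity scaled between DMSO (0%) and positive-control PTC124; concentration-effect curves quality-classified.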

[8] = target: Glutaminase kidney isoform, mitochondrial (Homo sapiens) (UniProt O94925); test: qHTS for Inhibitors of Glutaminase (GLS): LOPAC Validation (AID 624146);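 also: glutamate product detected by oxidase and peroxidase coupled Amplex red fluorescence gain; % is scaled to controls: 0 for no effect and ±100 for the full control effect; nearly all actives have a fitted effect of over 60% in size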
In short: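 Two-point fluorescence kinetic (t0, 30 min RT) for hKGA; glutamate detected via glutamate oxidase–HRP–Amplex Red. Substrate: 1 mM L-glutamine solution; buffer 45 mM KH2PO4, pH 8.2.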

[9] = S16 Schwann cell PMP22 intronic element beta-lactamase assay (AID 624044; calls by dose curve; also: nearly all actives have a fitted effect of over 15% in size; also: potency is read from the fitted curve at half-maximal effect)
In short: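 Beta-lactamase reporter under a PMP22 intronic regulatory element in stable S16 rat Schwann cells; 24 h compound exposure. 460 nm blue signal normalized between DMSO (0%) and potassium clavulanate, with 535 nm FRET tracking viability; curves classed by r2 and response.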

[10] = qHTS assay for small molecule agonists of the antioxidant response element (ARE) signaling pathway (AID 651741; active = well fitted activation curve with a large enough effect in the signal ratio; the % refers to the signal ratio; also: potency is read from the fitted curve at half-maximal effect; as to activation: % of control where 0% means no effect)
In short: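 Agonist activity is measured as ARE-driven beta-lactamase expression in a stable HepG2 reporter line, using 16 h compound treatment at 37 C and a FRET substrate fluorescence readout after 2 h.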

[11] = qHTS assay for small molecule activators of the p53 signaling pathway (AID 651743; active = well fitted activation curve with a large enough effect in the signal ratio, not every such curve was filed as active; the % refers to the signal ratio; also: % of control where 0% means no effect); conditions: HCT-116 p53RE-bla, beta-lactamase FRET ratio, 16 h; stronger effect = higher value
In short: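 A beta-lactamase reporter under p53 response element control, stably carried by HCT-116 cells, reported pathway activation. Test compounds were applied for 16 hours at 37 C, and fluorescence was measured 2 hours after adding the B/G FRET substrate.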

[12] = qHTS assay for small molecule activators of the nuclear factor-kappa B (NF-kB) signaling pathway (AID 651749; active = well fitted activation curve with a large enough effect in the signal ratio; the % refers to the signal ratio; also: % of control where 0% means no effect); conditions: NF-kB-bla ME-180 cells, beta-lactamase FRET ratio, 16 h; stronger effect = higher value
In short: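 FRET-based beta-lactamase detection in ME-180 cells reports NF-kB response-element-driven transcription following overnight (16 hr) compound treatment.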

[13] = Cytotoxicity counterscreen for NFkB agonists and antagonists (AID 624476);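 also: potency is read from the fitted curve at half-maximal effect; cells exposed to compound for 48 hours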
[14] = qHTS Assay for Identification of Small Molecule Agonists for NFkB Signaling Pathway. (AID 624478);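 also: compounds tested together with TNF alpha at its EC50 of 10 pM; 0% is about no effect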
In short: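 Assay medium contained 0.5% FBS and 10 mM HEPES pH 7.3. Compounds were added together with TNF alpha (10 pM final), incubated 5 h at 37 C, and the beta-lactamase signal was measured fluorometrically.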

[15] = qHTS Assay for Identification of Small Molecule Antagonists for NFkB Signaling Pathway. (AID 624479; calls by dose curve;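 also: pathway stimulated with TNF alpha; potency is read from the fitted curve at half-maximal effect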)
[16] = Cell Proliferation Assay against the TMD8 Cell Line (AID 651645); conditions: TMD8 DLBCL cell line proliferation/viability; at 46.1 µM (top of the series);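 also: cells exposed to compound for 48 h before reading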
In short: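 TMD8 cells, 500/well in RPMI with 5% FBS, dosed immediately and grown 48 h at 37 C, 5% CO2. CellTiter-Glo luminescence normalised to DMSO 100% and 9.2 uM bortezomib (final) 0%.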

[17] = Cell Proliferation Assay against the HBL1 Cell Line (AID 651646); conditions: HBL1 DLBCL cells; at 46.1 µM (top of the series);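 also: cells exposed to compound for 48 h before reading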
In short: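 CellTiter-Glo luminescence after 48 h compound exposure at 37C gives percent activity, with DMSO as 100% and 9.2 uM bortezomib final as 0%. Cells: 500 log-phase HBL1 per well, RPMI plus 5% FBS.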

Chain of Glutaminase kidney isoform, mitochondrial (Homo sapiens) (O94925 whole entry, looked up, canonical isoform): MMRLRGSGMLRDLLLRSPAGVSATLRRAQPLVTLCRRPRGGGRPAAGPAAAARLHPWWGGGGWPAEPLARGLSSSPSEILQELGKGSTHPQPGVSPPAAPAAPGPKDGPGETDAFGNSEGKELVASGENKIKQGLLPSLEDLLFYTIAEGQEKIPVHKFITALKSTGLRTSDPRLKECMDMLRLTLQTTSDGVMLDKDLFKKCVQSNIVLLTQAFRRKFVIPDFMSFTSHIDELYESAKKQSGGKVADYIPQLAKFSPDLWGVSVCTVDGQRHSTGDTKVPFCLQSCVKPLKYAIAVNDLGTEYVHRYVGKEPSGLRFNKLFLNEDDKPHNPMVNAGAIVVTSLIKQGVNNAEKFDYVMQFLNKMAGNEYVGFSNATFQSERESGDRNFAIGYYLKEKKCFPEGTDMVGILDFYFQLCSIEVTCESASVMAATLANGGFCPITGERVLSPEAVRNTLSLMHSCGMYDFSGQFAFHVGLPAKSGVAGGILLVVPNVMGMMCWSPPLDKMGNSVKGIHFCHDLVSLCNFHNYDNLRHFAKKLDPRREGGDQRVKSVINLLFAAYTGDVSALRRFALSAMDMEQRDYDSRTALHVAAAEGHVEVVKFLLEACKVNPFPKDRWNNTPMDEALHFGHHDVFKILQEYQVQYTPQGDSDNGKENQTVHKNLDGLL
Chain of Luciferin 4-monooxygenase (Photinus pyralis) (P08659 whole entry, looked up): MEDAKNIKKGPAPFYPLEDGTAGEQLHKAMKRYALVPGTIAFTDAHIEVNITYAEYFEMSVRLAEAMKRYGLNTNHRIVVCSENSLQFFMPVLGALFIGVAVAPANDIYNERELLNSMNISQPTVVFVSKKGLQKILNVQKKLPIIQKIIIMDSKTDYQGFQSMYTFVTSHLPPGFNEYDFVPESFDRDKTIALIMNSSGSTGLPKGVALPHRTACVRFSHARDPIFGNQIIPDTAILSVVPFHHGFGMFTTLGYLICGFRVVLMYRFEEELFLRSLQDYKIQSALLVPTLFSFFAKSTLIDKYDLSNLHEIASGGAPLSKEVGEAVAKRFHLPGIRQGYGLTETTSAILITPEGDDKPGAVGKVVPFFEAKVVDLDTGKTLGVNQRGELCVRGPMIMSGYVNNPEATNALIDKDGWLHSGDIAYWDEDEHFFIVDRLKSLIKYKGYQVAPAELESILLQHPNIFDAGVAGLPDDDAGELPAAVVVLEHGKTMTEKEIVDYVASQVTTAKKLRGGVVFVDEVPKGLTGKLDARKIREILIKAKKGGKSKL
Chain of Voltage-gated inwardly rectifying potassium channel KCNH2 (Homo sapiens) (Q12809 whole entry, looked up): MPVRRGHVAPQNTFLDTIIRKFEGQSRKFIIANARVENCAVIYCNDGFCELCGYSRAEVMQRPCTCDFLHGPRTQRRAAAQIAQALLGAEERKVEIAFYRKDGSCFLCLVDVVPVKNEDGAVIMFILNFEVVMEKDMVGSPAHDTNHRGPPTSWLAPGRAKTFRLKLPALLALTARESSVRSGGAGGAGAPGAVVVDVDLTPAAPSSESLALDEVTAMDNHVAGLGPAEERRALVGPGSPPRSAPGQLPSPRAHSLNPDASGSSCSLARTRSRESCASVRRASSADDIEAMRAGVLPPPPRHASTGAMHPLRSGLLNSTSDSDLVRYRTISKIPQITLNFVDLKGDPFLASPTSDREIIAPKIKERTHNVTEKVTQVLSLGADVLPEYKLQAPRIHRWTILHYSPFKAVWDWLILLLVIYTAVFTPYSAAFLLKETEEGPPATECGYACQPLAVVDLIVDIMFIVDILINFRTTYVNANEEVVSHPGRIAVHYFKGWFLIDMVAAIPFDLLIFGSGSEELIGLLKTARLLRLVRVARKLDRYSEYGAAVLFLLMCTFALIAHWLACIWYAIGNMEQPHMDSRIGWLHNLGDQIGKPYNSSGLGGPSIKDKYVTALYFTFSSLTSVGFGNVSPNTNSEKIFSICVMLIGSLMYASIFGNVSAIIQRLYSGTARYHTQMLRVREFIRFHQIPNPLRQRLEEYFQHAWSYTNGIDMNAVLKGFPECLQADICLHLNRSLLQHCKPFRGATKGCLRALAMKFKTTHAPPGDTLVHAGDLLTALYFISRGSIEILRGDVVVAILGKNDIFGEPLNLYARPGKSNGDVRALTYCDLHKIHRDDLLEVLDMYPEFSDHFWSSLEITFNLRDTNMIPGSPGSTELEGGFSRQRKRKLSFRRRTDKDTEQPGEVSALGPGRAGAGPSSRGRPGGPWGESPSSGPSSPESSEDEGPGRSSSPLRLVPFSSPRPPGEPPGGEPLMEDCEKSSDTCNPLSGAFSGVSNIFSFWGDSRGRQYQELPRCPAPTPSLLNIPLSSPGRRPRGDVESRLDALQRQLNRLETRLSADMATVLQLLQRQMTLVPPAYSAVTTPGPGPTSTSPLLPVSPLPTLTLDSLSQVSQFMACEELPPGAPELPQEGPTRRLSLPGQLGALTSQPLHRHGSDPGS

N[C@@H](Cc1ccc(O)c(O)c1)C(=O)O
active: Potency [3] 8.2 µM
inactive: outcome [1] | outcome [2]

COc1cnc(NS(=O)(=O)c2ccc(N)cc2)nc1
inactive: Potency [4] | Potency [5] | Potency [6] | Potency [7]

CCCOc1ccc(C(=O)OCCN(CC)CC)cc1N
inactive: Potency [5]

OCc1ccc(-c2nn(Cc3ccccc3)c3ccccc23)o1
inactive: Potency [4] | outcome [8] | outcome [1] | outcome [2] | Potency [3]

CCCCS(=N)(=O)CCC(N)C(=O)O (stereo not given)
inactive: Potency [4] | outcome [8] | outcome [1] | outcome [2] | Potency [3]

CN(Cc1cc(Br)cc(Br)c1N)C1CCCCC1
inactive: Potency [5]
active: Potency [4] 3.16 µM | Potency [7] 36.1 µM

CCOC(=O)[C@H](CCc1ccccc1)N[C@H]1CS[C@H](c2cccs2)CN(CC(=O)O)C1=O
inactive: Potency [4] | Potency [5] | Potency [6] | Potency [7] | Potency [9]

COc1cccc(N(C)C(=S)Oc2ccc3c(c2)CCCC3)n1
inactive: Potency [5] | Potency [9]
active: Potency [4] 3.16 µM

NC(N)=NC(N)=NCCc1ccccc1
inactive: Potency [4] | Potency [5] | Potency [6] | Potency [7] | activation [11] 7.9% and 8.21% | activation [12] 0.778% and 0.59%
active: Potency [10] 37.6 µM

CNNCc1ccc(C(=O)NC(C)C)cc1
inactive: Potency [4] | Potency [5] | Potency [7]

CC[C@H](NC(C)C)[C@H](O)c1ccc(O)c2[nH]c(=O)ccc12
inactive: Potency [4] | Potency [5] | Potency [6] | Potency [7] | Potency [9]

CC(=O)Oc1ccccc1C(=O)Nc1ncc([N+](=O)[O-])s1
inactive: Potency [4] | activation [12] -1.07%

CC(C)OC(=O)C(C(=O)OC(C)C)=C1SC=CS1
inactive: Potency [4] | Potency [5] | Potency [6] | Potency [7] | Potency [9]

Oc1c(Cl)cc(Cl)c2cccnc12
inactive: Potency [4] | Potency [5]
active: Potency [7] 3.61 µM | Potency [9] 28.2 µM

O=P(O)(O)C(O)(Cc1cccnc1)P(=O)(O)O
inactive: Potency [4] | Potency [5] | Potency [6] | Potency [7]

Cc1noc(NS(=O)(=O)c2ccc(N)cc2)c1C
inactive: Potency [4] | Potency [5] | Potency [6] | Potency [7] | Potency [10] | activation [11] -3.81% and -3.88% | activation [12] -1.4% and -1.01%

O=S(=O)(O)CCS
inactive: Potency [4] | Potency [5] | Potency [6] | Potency [7] | Potency [9]

CNC(=O)c1cc(Oc2ccc(NC(=O)Nc3ccc(Cl)c(C(F)(F)F)c3)cc2)ccn1
1.39%: viability, percent of control [17]
inactive: Potency [5] | outcome [14]
-0.0117%: viability (% of control) [16]
active: Potency [4] 7.08 µM | Potency [7] 12.8 µM | Potency [9] 15.8 µM | Potency [13] 18.7 µM | Potency [15] 9.43 µM

O=c1cc(O)c(Cl)c[nH]1
inactive: Potency [4] | Potency [5] | Potency [6] | Potency [7]

C[C@@H](NCCCc1cccc(C(F)(F)F)c1)c1cccc2ccccc12
inactive: Potency [5] | Potency [9]
active: Potency [4] 11.2 µM | Potency [6] 12.8 µM | Potency [7] 14.4 µM

O=NN(CCCl)C(=O)NC1CCCCC1
inactive: Potency [4] | Potency [5] | Potency [6] | Potency [7] | Potency [9]

O=C(O)C1CCCN(CCC=C(c2ccccc2)c2ccccc2)C1 (stereo not given)
inactive: outcome [8] | outcome [1] | outcome [2] | Potency [3]
active: Potency [4] 11.2 µM

COc1nc(N)nc2c1ncn2[C@@H]1O[C@H](CO)[C@@H](O)[C@@H]1O
inactive: Potency [4] | Potency [5] | Potency [6]
active: Potency [7] 2.03 µM

COc1cc2ncnc(Nc3cccc(Cl)c3)c2cc1OC
inactive: Potency [4] | outcome [8] | outcome [1] | outcome [2] | Potency [3]

CNS(=O)(=O)CCc1ccc2[nH]cc(C3CCN(C)CC3)c2c1
inactive: Potency [5]

CN(CCOc1ccc(CC2SC(=O)NC2=O)cc1)c1ccccn1 (stereo not given)
inactive: Potency [4] | Potency [6] | Potency [7] | Potency [9]

CCC(C)(C)c1ccc(CC(C)CN2C[C@@H](C)O[C@@H](C)C2)cc1 (stereo not given in full)
inactive: Potency [5] | Potency [6] | Potency [7] | Potency [9]
active: Potency [4] 12.6 µM

Nc1ccc(S(=O)(=O)Nc2ccccn2)cc1
inactive: Potency [4] | Potency [5] | Potency [6] | Potency [7] | Potency [9]

Nc1nc(N)c2nc(CNc3ccc(C(=O)NC(CCC(=O)O)C(=O)O)cc3)cnc2n1 (stereo not given)
inactive: Potency [4] | Potency [5] | Potency [6] | Potency [9] | outcome [8] | outcome [1] | outcome [2] | Potency [3]
